From PubChem
Only some compounds are listed: those with a hit (about 19% of all), similar ones and a draw of the others.
IL1B secr inh = qHTS for Inhibitors of Inflammasome Signaling: IL-1-beta AlphaLISA Primary Screen. THP-1 LPS/ATP IL-1B secretion, AlphaLISA, 16 h; stronger effect = lower value. activity change, % at 57.5 µM. hit rate 4.7% among 360,000; in the data active means activity change below about -50%; inconclusive means mostly about -30% to -49%
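Secreted IL-1B measured by AlphaLISA bead assay after 16 h compound exposure of THP-1 cells; compounds (final up to 57.5 uM) added 1 h before LPS (250 ng/mL) and ATP (1.25 mM) stimulation; lower signal means less secretion.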
HT1080NT lethal = qHTS for induction of synthetic lethality in tumor cells producing 2HG: qHTS for the HT-1080-NT fibrosarcoma cell line; HT-1080-NT fibrosarcoma viability, CellTiter-Glo ATP luminescence, 48 h; Potency, µM (titrated, usually from 46.1 µM), for the others: top-dose activity, negative = less viability, actives largely listed as cytotoxic; hit rate 1.6% among 360,000; AID 686970, 2013;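 further: NT is the 2HG producing partner of a matched IDH1 knockdown line; potency means the concentration at half of the fitted maximal effect; 0% = DMSO-treated cells and -100% = media-only wells without cells; nearly all actives have a fitted effect of over 55% in size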
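Viability of the 2HG-overproducing fibrosarcoma line after 48 hours of compound exposure at 37 degrees C was determined by luminescence with CellTiter-Glo, and concentration-effect curves were then fitted and categorized.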
DT40 TDP1 no CPT = qHTS for Inhibitors of human tyrosyl-DNA phosphodiesterase 1 (TDP1): qHTS in cells in absence of CPT. DT40 Tdp1-/- hTDP1 cells, no CPT, ATP luminescence, 48 h. Potency, µM (series often up to 46.2 µM), for the others: at the highest dose activity change, negative = growth inhibition, usual class: inhibitors. hit rate 15% among 420,000. AID 686978, 2013; further: potency means the concentration at half of the fitted maximal effect; nearly all actives have a fitted effect of over 55% in size
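Stably hTDP1-transfected Tdp1-null chicken DT40 cells were treated with library compounds minus camptothecin and grown for at least 48 hr at 37 °C, after which cellular ATP was quantified by luminescence.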
HT1080 IDH1KD tx = qHTS for induction of synthetic lethality in tumor cells producing 2HG: qHTS for the HT-1080-IDH1KD cell line. HT-1080 IDH1 knockdown viability, ATP luminescence, 48 h. Potency, µM (series often up to 46.1 µM), for inactives: top-dose activity, negative = toxicity, actives largely listed as cytotoxic. hit rate 2% among 360,000. AID 686971, 2013;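 further: potency means the concentration at half of the fitted maximal effect; 0% = DMSO wells and -100% = cell-free medium wells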
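IDH1KD HT-1080 cells, 750/well, RPMI + 5% FBS; compound pinned after 2 h settling; 48 h, 37 °C; CellTiter-Glo luminescence; % activity normalised to DMSO and no-cell wells; curves fitted, classed by r2 and efficacy.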
DT40 TDP1 CPT = qHTS for Inhibitors of human tyrosyl-DNA phosphodiesterase 1 (TDP1): qHTS in cells in presence of CPT; chicken DT40 Tdp1-/-;hTDP1 cells + 20 nM CPT, ATP luminescence, 48 h; hit rate 12% among 420,000; Potency, µM (titrated, usually from 46.2 µM), inactives show top-dose activity change, negative = growth inhibition, most hits filed as inhibitors; further: potency means the concentration at half of the fitted maximal effect; nearly all actives have a fitted effect of over 55% in size
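Cell growth measured by CellTiter-Glo luminescence after a minimum 48 h, 37 C compound exposure with 20 nM CPT in Tdp1-knockout DT40 cells stably expressing hTDP1, seeded 400/well; qHTS titration format.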
* = called active by the depositor; ? = inconclusive; nt = no result shown. Unless noted, the call rests on the fitted dose curve; in most records, active means well fitted curve in the direction sought with a large enough effect; inconclusive means small, poorly fitted or top-dose-only effect, or another doubt; inactive means no such curve, though single readings can be large; an effect the other way counts as inactive or inconclusive. Unless noted, on the % scale 0 is the no-effect control and ±100 the full control effect.

SMILES	IL1B secr inh	HT1080NT lethal	DT40 TDP1 no CPT	HT1080 IDH1KD tx	DT40 TDP1 CPT
COc1ccc(N2CCOCC2)c(NC(=O)c2cc3ccccc3o2)c1	7	-2%	?	-6%	?
CC(=O)Nc1cc(=O)c2cccnc2[nH]1	22	10%	4%	8%	33%
CNc1ccc(/C=C\CCCO)cn1	21	12%	11%	19%	4%
Cc1c(C(=O)Nc2cccc(F)c2)sc2nc(-c3cc4ccccc4oc3=O)[nH]c(=O)c12	nt	nt	?	nt	23µM*
c1cnc2cc3c(cc2n1)[C@@H]1CNC[C@H]3C1	nt	nt	6%	nt	2%
CC(=O)c1cccc(NS(=O)(=O)c2c(C(=O)N3CCOCC3)c(C)n(C)c2C)c1	1	9%	24%	25%	-5%
Cc1ccccc1Nc1c(-c2ccncc2)nc2ccc(Br)cn12	0	7%	18µM*	-13%	23µM*
C/C(=N\NC(=O)c1ccc(NS(=O)(=O)c2cccs2)cc1)c1ccccn1	-4	?	?	?	?
CCCN1CCC(=NNc2ccc(S(=O)(=O)N(CC)CC)cc2[N+](=O)[O-])CC1	-1	8.2µM*	2.6µM*	5.8µM*	2.1µM*
C=CCNC(=O)c1onc(CSc2cc(C)cc(C)c2)c1C(=O)NCC=C	-104*	-12%	18µM*	0%	?
CCOC(=O)c1ccc(N2C(=O)CC(N3CCCC(C)C3)C2=O)cc1 (stereo unspecified)	13	0%	?	20%	13µM*
CCc1nc(Nc2ccc(N3CCN(C(C)=O)CC3)cc2)c2oc3ccccc3c2n1	-28	-9%	13µM*	-22%	21µM*
N#Cc1nc(-c2ccc(OCc3ccccc3)cc2)oc1NCCCn1ccnc1	?	0%	21µM*	18%	?
COc1cccc(C(C)(O)c2nc(-c3cccc(C(F)(F)F)c3)cs2)c1 (stereo unspecified)	-7	18µM*	?	?	?
CC(C)Oc1ccc(F)cc1-c1cc(C(=O)Nc2ccc(C(C)(C)C)cc2)[nH]n1	15	23µM*	3.3µM*	18µM*	6.5µM*
c1ccc(CN2CCN(c3nc(-c4ccccc4)nc(-n4ccnc4)n3)CC2)cc1	?	?	18µM*	?	16µM*
CCc1nc2ccccc2c(C(=O)OCC(=O)Nc2cccc(S(=O)(=O)N3CCOCC3)c2)c1C	-78*	?	18µM*	?	16µM*
Cn1c(=O)n(C)c2cc(N3CCCC3)c(NC(=O)c3cccc(F)c3)cc21	0	15%	?	6%	?
CCC(C)[C@H](N)C(=O)NC[C@H]1CC[C@H](C(=O)N[C@@H](Cc2ccccc2)C(=O)O)CC1 (stereo partly specified)	-3	11%	-2%	16%	21%
COc1ccc(-c2nc3cnc(N4CCNCC4)nc3n(-c3ccc(OC)cc3)c2=O)cc1	nt	nt	?	nt	18µM*
CC1(C)CC(=O)C2=C(C1)Nc1[nH]c(=S)[nH]c(=O)c1C2c1ccccc1 (stereo unspecified)	16	18%	?	19%	3%
CC(=O)Nc1ccccc1N(CC(O)Cn1c2ccccc2c2ccccc21)S(=O)(=O)c1ccc(C)cc1 (stereo unspecified)	?	?	18µM*	15µM*	?
CCOC(=O)C1CCCCN1S(=O)(=O)c1csc(C(N)=O)c1 (stereo unspecified)	nt	nt	-6%	nt	-7%
